PubChem BioAssay (NCI)
This is part of a sample that, as a whole, favours compounds with a hit. Of some 79,000 tested, about 15% had one in any assay. Activity calls are given as the source filed them. Cut-off read from the data, not from the text of the source: active = growth inhibition above about 70%; inactive = the rest.

Columns and labels:
[1] = NCI Yeast Anticancer Drug Screen. Data for the rad52 strain (AID 147);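 note: 0% = growth of vehicle-treated control cultures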; details: S. cerevisiae rad52 mutant growth inhibition, hits give high values
In short: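 Growth of repair-deficient yeast cells was compared between compound-treated and vehicle-treated cultures to give percent inhibition.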

[2] = NCI Yeast Anticancer Drug Screen. Data for the wt1 strain (AID 149);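 note: 0% = growth of vehicle-treated wt1 cultures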; details: S. cerevisiae wt1 strain (SPY 50644) growth inhibition, hits give high values
In short: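 Compounds are added to wt1 yeast cultures. Growth is then measured. Inhibition is expressed relative to vehicle-treated controls.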

[3] = NCI Yeast Anticancer Drug Screen. Data for the rad50EPP+ strain (AID 151);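 note: 0% = growth of vehicle-treated control cultures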; details: S. cerevisiae rad50 mutant strain, hits give high values
In short: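 Measured: growth inhibition of rad50EPP+ yeast. Reference: vehicle-treated controls. Screen uses strains with defined genetic alterations in DNA damage repair or cell cycle control.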

[4] = NCI Yeast Anticancer Drug Screen. Data for the rad50 strain (AID 155);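 note: 0% = growth of vehicle-only cultures of the same strain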; details: S. cerevisiae rad50 strain growth inhibition, hits give high values
In short: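 Inhibition values express reduced yeast growth in compound-treated cultures relative to vehicle-treated controls.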

[5] = NCI Yeast Anticancer Drug Screen. Data for the mec2-1 strain (AID 157); details: S. cerevisiae mec2-1 strain, hits give high values
In short: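 Compounds were applied to mec2-1 yeast cells. Their growth was then compared with that of vehicle-treated cultures to give growth inhibition.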

[6] = NCI Yeast Anticancer Drug Screen. Data for the rad14 strain (AID 159);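 note: 0% = growth of vehicle-treated control cultures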; details: S. cerevisiae rad14 strain growth inhibition, hits give high values
In short: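 A mutant yeast strain defective in DNA damage repair is treated with compound; inhibition of its growth is scored against untreated, vehicle-exposed cultures.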

[7] = NCI Yeast Anticancer Drug Screen. Data for the sgs1 mgt1 strain (AID 161);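 note: 0% = growth of cultures given vehicle only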; details: S. cerevisiae sgs1 mgt1 strain, hits give high values
In short: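 Percent growth inhibition was derived by comparing compound-exposed mutant yeast with vehicle-exposed cultures. The strain carries alterations in DNA damage repair.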

[8] = NCI Yeast Anticancer Drug Screen. Data for the CLN2oe strain (AID 163);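 note: 0% = growth of vehicle-only control cultures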; details: S. cerevisiae CLN2oe strain, hits give high values
In short: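 Cells of an engineered yeast line with disturbed cell-cycle regulation are treated with compound. Inhibition of growth is then calculated relative to the vehicle-treated reference.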

[9] = NCI Yeast Anticancer Drug Screen. Data for the cln2 rad14 strain (AID 165);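 note: 0% = growth equal to vehicle treated cultures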; details: S. cerevisiae cln2 rad14 strain, hits give high values
In short: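 Strain: cln2 rad14 yeast, altered in cell cycle control and DNA damage repair. Read-out: growth inhibition vs vehicle.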

[10] = NCI Yeast Anticancer Drug Screen. Data for the bub3 strain (AID 167); details: S. cerevisiae bub3 mutant strain, hits give high values
In short: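 Steps: expose the mutant yeast strain to compound; grow alongside vehicle-treated cultures; measure growth; express inhibition against the vehicle cultures.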

[11] = NCI Yeast Anticancer Drug Screen. Data for the wt2 strain (AID 169);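 note: 0% = growth of vehicle-treated yeast cultures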; details: S. cerevisiae wt2 strain growth inhibition, hits give high values
In short: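 Growth of compound-treated yeast is measured and expressed as inhibition relative to vehicle-only controls.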

[12] = NCI Yeast Anticancer Drug Screen. Data for the mlh1 strain (AID 171);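 note: 0% = growth of vehicle-treated control cultures of the same strain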; details: S. cerevisiae mlh1 strain growth inhibition, hits give high values
In short: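 Test agents were incubated with yeast bearing a defined DNA damage repair or cell cycle control alteration; values are growth inhibition normalised to vehicle-treated cultures.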

[13] = NCI Yeast Anticancer Drug Screen. Data for the sgs1 strain (AID 173);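 note: 0% = growth of vehicle-only control cultures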; details: S. cerevisiae sgs1 mutant, hits give high values
In short: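 Strain with an altered DNA repair or cell cycle pathway exposed to compound. Growth then measured. Value = inhibition versus vehicle control.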

[14] = NCI Yeast Anticancer Drug Screen. Data for the mlh1 rad18 strain (AID 175); details: S. cerevisiae mlh1 rad18 strain growth inhibition, hits give high values
In short: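 A repair-deficient yeast strain is exposed to test compound, and growth is scored relative to vehicle-treated controls.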

[15] = NCI Yeast Anticancer Drug Screen. Data for the rad18 strain (AID 177); details: S. cerevisiae rad18 mutant growth inhibition, hits give high values
In short: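 DNA-repair-defective yeast; compound treatment; growth inhibition scored against vehicle.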

[16] = at 5.0 µM (retest, dose inferred, filed as 0.5)
[17] = at 50.0 µM (retest, dose inferred, filed as 5.0)

Measured: growth inhibition

N#Cc1sc2c(c1OC(=O)c1ccco1)c(=O)n(-c1ccccc1)c(=S)n2-c1ccccc1
inactive: [1]; at 1.2 µM 0% | [1]; at 3.7 µM 1% | [1]; at 11.0 µM -1% | [1]; at 33.0 µM 0% | [1]; at 100.0 µM 0% | [2]; at 1.2 µM -3% | [2]; at 3.7 µM -4% | [2]; at 11.0 µM -1% | [2]; at 33.0 µM -1% | [2]; at 100.0 µM 0% | [3]; at 1.2 µM 9% | [3]; at 3.7 µM 6% | [3]; at 11.0 µM 11% | [3]; at 33.0 µM 8% | [3]; at 100.0 µM 5% | [4]; at 1.2 µM 0% | [4]; at 3.7 µM 2% | [4]; [16] 3% | [4]; at 11.0 µM 1% | [4]; at 33.0 µM 0% | [4]; at 100.0 µM -1% | [5]; at 1.2 µM -1% | [5]; at 3.7 µM -1% | [5]; [16] 7% | [5]; at 11.0 µM -2% | [5]; at 33.0 µM -6% | [5]; at 100.0 µM 0% | [6]; at 1.2 µM 1% | [6]; at 3.7 µM 1% | [6]; at 11.0 µM 3% | [6]; at 33.0 µM 2% | [6]; at 100.0 µM -2% | [7]; [16] 0% | [8]; at 1.2 µM -2% | [8]; at 3.7 µM -1% | [8]; at 11.0 µM 4% | [8]; at 33.0 µM -1% | [8]; at 100.0 µM -6% | [9]; [16] 23% | [10]; at 1.2 µM 0% | [10]; at 3.7 µM -4% | [10]; [16] 13% | [10]; at 11.0 µM -3% | [10]; at 33.0 µM 0% | [10]; at 100.0 µM -6% | [11]; at 1.2 µM -1% | [11]; at 3.7 µM -1% | [11]; at 11.0 µM -2% | [11]; at 33.0 µM -9% | [11]; at 100.0 µM 3% | [12]; at 1.2 µM -4% | [12]; at 3.7 µM -2% | [12]; at 11.0 µM -2% | [12]; at 33.0 µM -5% | [12]; at 100.0 µM -3% | [13]; at 1.2 µM 0% | [13]; at 3.7 µM 1% | [13]; at 11.0 µM 0% | [13]; at 33.0 µM 1% | [13]; at 100.0 µM 0%
active: [4]; [17] 94% | [4]; at 50.0 µM 94.6% | [5]; [17] 82% | [5]; at 50.0 µM 95% | [7]; [17] 95% | [7]; at 50.0 µM 95.7% | [9]; [17] 91% | [9]; at 50.0 µM 94% | [10]; [17] 91% | [10]; at 50.0 µM 95.4%

CC(C)c1[nH]nc(C(N)=O)c1N=NN(C)C
active: [1]; at 33.0 µM 87% | [1]; at 100.0 µM 95% | [3]; at 33.0 µM 73% | [3]; at 100.0 µM 91% | [4]; at 33.0 µM 81% | [4]; [17] 83% | [4]; at 50.0 µM 91.5% | [4]; at 100.0 µM 93% | [13]; at 100.0 µM 84% | [15]; at 33.0 µM 80% | [15]; at 100.0 µM 94%
inactive: [1]; at 1.2 µM 3% | [1]; at 3.7 µM 4% | [1]; at 11.0 µM 40% | [2]; at 1.2 µM -5% | [2]; at 3.7 µM -4% | [2]; at 11.0 µM -8% | [2]; at 33.0 µM -7% | [2]; at 100.0 µM -1% | [3]; at 1.2 µM -1% | [3]; at 3.7 µM 15% | [3]; at 11.0 µM 37% | [4]; at 1.2 µM -5% | [4]; at 3.7 µM 3% | [4]; [16] -90% | [4]; at 11.0 µM 33% | [5]; at 1.2 µM 1% | [5]; at 3.7 µM -1% | [5]; [16] -46% | [5]; at 11.0 µM -10% | [5]; at 33.0 µM 4% | [5]; [17] -16% | [5]; at 50.0 µM 24.4% | [5]; at 100.0 µM 61% | [6]; at 1.2 µM -1% | [6]; at 3.7 µM 1% | [6]; at 11.0 µM 6% | [6]; at 33.0 µM 12% | [6]; at 100.0 µM 29% | [7]; [16] -47% | [7]; [17] 24% | [7]; at 50.0 µM 28.9% | [8]; at 1.2 µM -3% | [8]; at 3.7 µM -5% | [8]; at 11.0 µM -2% | [8]; at 33.0 µM -5% | [8]; at 100.0 µM 6% | [9]; [16] -55% | [9]; [17] -43% | [9]; at 50.0 µM 5.65% | [10]; at 1.2 µM -17% | [10]; at 3.7 µM -5% | [10]; [16] -63% | [10]; at 11.0 µM -5% | [10]; at 33.0 µM -14% | [10]; [17] -87% | [10]; at 50.0 µM -4% | [10]; at 100.0 µM -2% | [11]; at 1.2 µM -2% | [11]; at 3.7 µM -1% | [11]; at 11.0 µM -2% | [11]; at 33.0 µM -8% | [11]; at 100.0 µM 4% | [12]; at 1.2 µM 4% | [12]; at 3.7 µM -8% | [12]; at 11.0 µM -2% | [12]; at 33.0 µM -3% | [12]; at 100.0 µM 4% | [13]; at 1.2 µM -2% | [13]; at 3.7 µM -6% | [13]; at 11.0 µM 12% | [13]; at 33.0 µM 51% | [14]; [16] -101% | [14]; [17] 24% | [14]; at 50.0 µM 58.1% | [15]; at 1.2 µM 3% | [15]; at 3.7 µM 12% | [15]; at 11.0 µM 39%
